From PubChem BioAssay AID596 (National Center for Advancing Translational Sciences (NCATS), 2007)
The whole screen tested about 71,000 compounds, of which about 1,400 (2%) were called active. Not shown: some 3% with an inconclusive outcome. The sample as a whole holds a higher share of actives than the screen did. Unmarked numbers belong to inactive results. The call rests on the fitted dose curve; in most records, active means well fitted curve in the direction sought with a large enough effect; inconclusive means small, poorly fitted or top-dose-only effect; inactive means no such curve, though single readings can be large or run the other way. Non-standard residues stand in square brackets, D forms with d. Residues, ends and D or L forms follow the SMILES beside them. ξ: configuration not given here. ξV = CC(C)C(N)C(=O)O

molecular target: Microtubule-associated protein tau (Homo sapiens) (UniProt P10636); test: qHTS Assay for Tau Filament Binding; settings: recombinant tau filaments, thioflavin S fluorescence, 15 h, filaments grown with octadecylsulfate alongside compound; series mostly up to 57.1 µM; activity change, negative = inhibition: at the top concentration;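 further: actives lower thioflavin S fluorescence by blocking filaments or displacing dye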
In short: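 Assay mix: 1 uM His-tagged tau, 30 uM sodium octadecylsulfate, thioflavine S dye in HEPES/NaCl/DTT buffer. Compound is added prior to the inducer. Fluorescence after 15 h at 37 C.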
On the % scale 0 is the no-effect control and ±100 the full control effect; potency means the concentration at half of the fitted maximal effect.

Chain of Microtubule-associated protein tau (Homo sapiens) (P10636 whole entry, looked up): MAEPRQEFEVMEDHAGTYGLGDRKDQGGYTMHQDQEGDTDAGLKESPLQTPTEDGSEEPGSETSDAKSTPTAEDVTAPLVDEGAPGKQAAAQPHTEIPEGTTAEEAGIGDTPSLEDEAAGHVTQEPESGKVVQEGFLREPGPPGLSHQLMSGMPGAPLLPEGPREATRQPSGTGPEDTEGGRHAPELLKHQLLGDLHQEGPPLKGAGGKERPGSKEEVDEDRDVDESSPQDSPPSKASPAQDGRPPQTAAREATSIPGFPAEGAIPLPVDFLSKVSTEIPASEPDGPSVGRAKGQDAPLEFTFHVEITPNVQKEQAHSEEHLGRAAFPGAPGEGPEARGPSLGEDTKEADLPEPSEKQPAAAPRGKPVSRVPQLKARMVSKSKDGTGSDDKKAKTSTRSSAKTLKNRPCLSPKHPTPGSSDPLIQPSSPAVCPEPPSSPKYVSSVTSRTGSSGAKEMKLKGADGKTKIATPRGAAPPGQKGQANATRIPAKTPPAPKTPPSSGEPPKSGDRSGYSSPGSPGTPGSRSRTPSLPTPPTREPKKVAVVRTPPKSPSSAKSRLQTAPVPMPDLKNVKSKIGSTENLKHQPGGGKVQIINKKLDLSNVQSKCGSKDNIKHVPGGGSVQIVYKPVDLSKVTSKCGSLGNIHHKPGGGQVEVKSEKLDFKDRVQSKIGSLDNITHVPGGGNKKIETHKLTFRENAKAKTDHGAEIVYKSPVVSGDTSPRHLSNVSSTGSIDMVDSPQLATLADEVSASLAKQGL

SMILES | activity change, negative = inhibition | Potency
CCC(C)(C)n1nnnc1C(c1ccccc1OC)N1CCSCC1 (stereo unspecified) | -8.9% | 
CCCCCC(=O)Nc1ccc2oc(-c3ccncc3)nc2c1 | -29.6% | 
CCc1nnc(NC(=O)CSc2nnc(Cc3ccccc3)n2-c2ccc(OC)cc2)s1 | -7.8% | 
CNc1nc(-c2ccccc2OC)nc2ccccc12 |  | 12.6 µM (active)
c1ccc2sc(SCCSc3nc4ccccc4s3)nc2c1 | -3.1% [at 11.4 µM] | 
CCc1c(C)nc2ncnn2c1N1CCC(C(=O)NCc2ccc3c(c2)OCO3)CC1 | 6.8% | 
O=Cc1c(Cl)cccc1Cl | 4.8% | 
Cc1ccc(/C(=C/CN2CCCC2)c2ccccn2)cc1 |  | inactive
CCCCNC(=O)c1ccccc1NC(=O)c1ccccc1N(C)S(C)(=O)=O | -10.5% | 
CC(=O)c1cccc(S(=O)(=O)N2CCC(n3nnc4cc(F)ccc43)CC2)c1 | -5.9% | 
CC(=O)N1CCC(C(=O)Nc2nc(-c3ccccc3)ns2)CC1 |  | 10 µM (active)
Cc1nn2c3ccccc3nc2n(C)c1=O | -16.6% | 
O=C1c2ccccc2C(=O)N1CCCSc1ccccc1 | -2.3% [at 11.4 µM] | 
Cc1ccc(Cn2c(C)nc3c(c2=O)c2nc4ccccc4nc2n3Cc2ccco2)cc1 |  | 25.1 µM (active)
C#CCCCCCCCCCCCCCCCC(=O)O |  | 31.6 µM (active)
CCC[C@@H]1C[C@@]1(CCC)[C@@H](NC(=O)c1ccccc1)c1ccc(C(=O)OC)cc1 | 9.7% | 
COC(=O)[C@@]1(Cc2ccc(OC)cc2)[C@H]2c3cc(C(=O)N4CCCC4)n(Cc4ccc(C(F)(F)F)nc4)c3C[C@H]2CN1C(=O)c1ccccc1 | 4.2% | 
COc1ccc(CCn2c(=N)c(C(=O)NCc3ccco3)cc3c(=O)n4cccc(C)c4nc32)cc1 |  | 2 µM (active)
COc1ccccc1CNc1ncncc1-c1cccc(NS(C)(=O)=O)c1 | -1.8% | 
Cc1ccc(-n2c(N)c(C(=O)N3CCOCC3)sc2=S)c(C)c1 | -6.7% | 
CC1=Nn2c(nnc2-c2ccccc2)SC1 | 1.3% | 
CC(c1ccccc1)n1c(NCCCn2ccnc2)nc2c1c(=O)[nH]c(=O)n2C (stereo unspecified) | -3.1% | 
COc1cccc(-c2nc3cc(C)ccc3o2)c1 | -7.9% | 
COC(=O)CCNc1ccc2c(c1)OCCO2 | 1.2% | 
COc1cc([C@H]2c3cc4c(cc3[C@@H](O[C@@H]3O[C@H]5CO[C@@H](C)O[C@]5(O)C[C@H]3O)[C@@H]3COC(=O)[C@H]23)OCO4)cc(OC)c1O | 0.5% | 
Cc1ccc(Cn2c(NC(=O)c3ccco3)nc3ccccc32)cc1 | 14.6% | 

SMILES | activity change, negative = inhibition | Potency
CCOC(=O)C(C)Oc1cccc2c(=O)n(CC(=O)N3CCc4ccccc43)ccc12 (stereo unspecified) | 40.3% | 
COc1ccc(N2C(=O)c3cccc4cccc(c34)C2=O)nn1 | 9.7% | 
C=CC(=O)OCCOCCOCCOCCOC(=O)C=C |  | inactive
COCCn1c(=O)c(CCc2ccccc2)nc2cnc(N3CCNCC3)nc21 | 10.5% | 
CCCCCCCCCCCC(=O)O |  | inactive
COc1ccc(N)c(OC)c1 | -13.8% | 
CCC[C@@H]1C[C@@]1(CCC)C(NS(=O)(=O)c1cccc2cccnc12)c1ccc(Cl)cc1 (stereo partly specified) | -15.3% | 
Cc1cccc(C(=O)O)c1[N+](=O)[O-] | 11.9% | 
Oc1ccc(O)c2c(O)cccc12 |  | 5.01 µM (active)
Cc1c(C(=O)OCC(=O)N(CCC#N)c2ccccc2)oc2c1ccc1ccccc12 | 7.5% | 
CC(Cc1ccccc1)C(=O)N(C)Cc1ccccc1 (stereo unspecified) | -18.4% | 
Cn1c(-c2ccco2)nc2cc3ccccc3cc21 | 97.4% | 
CCCCN(C)C(=O)c1ccc2c(c1)N(CC)C(=O)c1ccccc1S2(=O)=O | 5.4% | 
Cc1cc(C)cc(N)c1 | 11.7% | 
COc1cccc(Cn2c(=O)c(C)nc3cnc(Oc4ccccc4)nc32)c1 | -14.4% | 
Cc1cc(C)c2c(n1)nn1c(N3CCOCC3)cc(C)nc21 | 18.9% | 
COc1ccc(-n2c(=O)c(C)nc3cnc(N4CCOCC4)nc32)cc1 | -8.4% | 
Nc1cc(=O)nc(SCc2ccccc2)n1Cc1ccco1 | -10.8% | 
CCN(CC)CCN1C(=O)C(=O)/C(=C(/O)c2ccccc2)C1c1ccccc1F (stereo unspecified) | 6.1% | 
CN(C(=O)COc1nnc(-c2cccs2)c(-c2cccs2)n1)c1ccccc1 |  | 25.1 µM (active)
CC(=O)N1CCN(c2ccc(NCc3ccc(C(C)C)cc3)cc2)CC1 |  | 25.1 µM (active)
O=C1C(=O)N(CCN2CCOCC2)C(c2ccccn2)/C1=C(/O)c1ccc(Cl)cc1 (stereo unspecified) | 64.6% | 
O=C(CSc1nc2[nH]ncc2c(=O)n1-c1ccccc1)N1CCCc2ccccc21 | 13.4% | 
N#Cc1nc(N)nc(N(c2ccccc2)c2ccccc2)n1 |  | 7.94 µM (active)
CC(=O)NC(C(=O)NCC(N)=O)C(C)C (stereo unspecified) (Ac-[ξV]-Gly-NH2) | -2.7% | 
